Hits are enriched below; roughly 0.89% of the tested compounds scored in any of these assays.
AGP1 TOR yeast: modulators of TOR pathway AGP1-GFP in S. cerevisiae; S. cerevisiae AGP1-GFP multiplex flow cytometry, 3 h; GFP as percent of DMSO wells; GFP response vs DMSO, % at 10 µM; 320,000 compounds, 0.02% hits; AID 2066;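 active means GFP response relative to DMSO above a set limit, near screen average plus 3 SD, cut at about 150% in these data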;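 further: median GFP channel fluorescence of the gated AGP1 strain per well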
LAP4-GFP MLPCN: modulators of TOR pathway LAP4-GFP in S. cerevisiae; 320,000 compounds, 0.34% hits; GFP response vs DMSO, % at 10 µM; S. cerevisiae LAP4-GFP multiplex, flow cytometry GFP, 3 h; median GFP as percent of DMSO wells; AID 2023;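 active means GFP response vs DMSO above a set limit, about the screen mean plus 3 SD, cut at about 150% in these data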
RPL19A TOR yeast: yeast TOR pathway RPL19A-GFP modulation; S. cerevisiae RPL19A-GFP strain, flow cytometry, 3 h; hits give low values; percent response vs DMSO, % at 10 µM; 330,000 compounds, 0.3% hits;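 active means percent response vs DMSO below 50%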;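 further: median channel GFP fluorescence of the barcoded RPL19A-GFP strain; ratio of sample median GFP to plate DMSO average so 100% = DMSO; lower means less RPL19A-GFP as with rapamycin TOR inhibition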
MEP2-GFP yeast: modulators of TOR pathway MEP2-GFP in S. cerevisiae; S. cerevisiae MEP2-GFP strain, flow cytometry GFP, 3 h; 100% = DMSO control level; GFP response vs DMSO, % at 10 µM; 330,000 compounds, 0.51% hits; AID 2016;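 active means GFP response versus DMSO above a set limit, roughly screen mean plus 3 SD, cut at about 180% in these data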;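 further: median GFP fluorescence of the barcode-gated MEP2-GFP cells per well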
CIT2 TOR yeast: alters CIT2-GFP fluorescence in TOR pathway yeast screen; S. cerevisiae CIT2-GFP strain, flow cytometry, 3 h; 100 means same as DMSO wells; GFP response vs DMSO, % at 10 µM; 320,000 compounds, 0.065% hits;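 active means GFP response relative to DMSO above a set limit, near the screen mean plus 3 SD, cut at about 150% in these data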;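 further: ratio of well median GFP fluorescence to mean of DMSO wells on the plate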
LAP4-GFP pick2: yeast LAP4-GFP modulation, second cherry pick. shares compounds with LAP4-GFP MLPCN. S. cerevisiae LAP4-GFP strain, flow cytometry GFP, 3 h. GFP response vs DMSO, % at 10 µM. 590 compounds, 20% hits;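 active means GFP signal as percent of the solvent control above about 150%, meaning raised reporter expression, limit read from the data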;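 further: ratio of well median GFP fluorescence to plate DMSO mean so 100% = DMSO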
MEP2-GFP pick2: reconfirmed MEP2-GFP TOR pathway modulator in yeast; GFP response vs DMSO, % at 10 µM; S. cerevisiae MEP2-GFP strain, flow cytometry GFP, 3 h; 590 compounds, 10% hits; shares compounds with LAP4-GFP MLPCN;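 active means GFP signal above 150% of the solvent control wells, that is a rise of more than half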;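 further: median channel GFP fluorescence of all gated yeast cells per well; ratio of median GFP to plate DMSO average so 100% = DMSO level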
RPL19A-GFP pick2: yeast RPL19A-GFP TOR reporter modulation, second cherry pick | GFP response vs DMSO, % at 10 µM | 590 compounds, 3% hits | S. cerevisiae RPL19A-GFP strain, flow cytometry GFP, 3 h; hits give low values; 100% means same as DMSO wells | AID 2623 | shares compounds with LAP4-GFP MLPCN;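 active means under 65% GFP response relative to DMSO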;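 further: median GFP channel fluorescence per well over the all cells gate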
CIT2-GFP pick2: yeast CIT2-GFP TOR reporter modulation, second cherry pick. shares compounds with LAP4-GFP MLPCN. S. cerevisiae CIT2-GFP strain, flow cytometry GFP, 3 h; DMSO control wells read 100%. GFP response vs DMSO, % at 10 µM. 590 compounds, 8% hits;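 active means GFP response vs DMSO above about 150%, limit read from the data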;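 further: median green fluorescence per well over all gated yeast cells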
AGP1-GFP pick2: yeast AGP1-GFP TOR reporter modulation, second cherry pick | shares compounds with LAP4-GFP MLPCN | S. cerevisiae AGP1-GFP strain, flow cytometry GFP, 3 h | percent response vs DMSO, % at 10 µM | 590 tested, under 10 active | AID 2643;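 active means over 150 percent of DMSO response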;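 further: median GFP channel fluorescence over all cells without mother daughter split; sample median GFP divided by mean DMSO control so 100% equals DMSO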
s288c autofluor: compound is autofluorescent in yeast s288c cells. S. cerevisiae s288c, 520 nm autofluorescence, flow cytometry, 3 h; hits give high values; zero means same as solvent-only cells. 610 tested, under 10 active. shares compounds with LAP4-GFP MLPCN. fluorescence change (kMESF span) at 33 µM;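 active means fluorescence span over the dose series, or activity score, above about 33, limit read from the data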
s288c autofl DR: yeast s288c autofluorescence artifact in dose response. shares compounds with LAP4-GFP MLPCN. S. cerevisiae s288c parental, compound autofluorescence, flow cytometry, 3 h. fluorescence change (span) at 33 µM. AID 488829. 110 tested, under 10 active;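 active means fluorescence change span, or the activity score built from it, above 25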
TORC1 bypass: stops wildtype yeast growth while TORC1 bypass cells still grow; S. cerevisiae BY4741 spot growth rating, 48-72 h; hits give low values; shares compounds with LAP4-GFP MLPCN; growth rating (0-3) at 30 µM; 120 tested, under 10 active; AID 504456;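 active means growth rating at most 1 for wild type yeast while the TORC1 bypass strain still grows fully, rated 3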
Numbers without * were called inactive; · = not tested or not shown; + = active, no number.

SMILES	AGP1 TOR yeast	LAP4-GFP MLPCN	RPL19A TOR yeast	MEP2-GFP yeast	CIT2 TOR yeast	LAP4-GFP pick2	MEP2-GFP pick2	RPL19A-GFP pick2	CIT2-GFP pick2	AGP1-GFP pick2	s288c autofluor	others
O=C1C(c2ccccc2)=[N+]([O-])c2ccccc21	87	160*	105	93	89	116	121	106	120	103	·
Oc1nc(-c2ccc(Cl)cc2)n2ccncc12	104	100	95	95	95	·	·	·	·	·	·
Oc1ccc(CNc2ccc(F)cc2)c2cccnc12	107	84	106	109	102	·	·	·	·	·	·
O=C(N[C@@H](Cc1ccccc1)C(=O)CCl)OCc1ccccc1	77	151*	100	88	61	140	103	96	90	96	·
CCc1ccc(OCC(=O)N/N=C(\C)c2ccccc2OC(F)F)cc1	93	89	101	93	100	·	·	·	·	·	·
O=C(CSc1nnc(Cn2nnc3ccccc32)o1)N(Cc1ccc(F)cc1)c1ccccc1	101	103	93	106	99	·	·	·	·	·	·
CC(=O)N/C(N)=N/c1nc2cc([N+](=O)[O-])ccc2o1	104	115	97	98	105	·	·	·	·	·	·
CCc1ccc(C(=O)/C=C/c2ccc([N+](=O)[O-])o2)cc1	78	215*	99	185*	155*	·	·	·	·	·	4.2
CC1=C(C)/C(=N\OS(=O)(=O)c2ccccc2)C=CC1=O	74	255*	82	89	91	·	·	·	·	·	0.31
NC(=O)C1CCN(C(=O)CCc2nc3sc4c(c3c(=O)[nH]2)CCCC4)CC1	94	96	89	93	90	·	·	·	·	·	·
CCc1ccc(OCC(=O)NNC(=S)NC(=O)C2CC2)c(Br)c1	94	166*	106	116	88	·	·	·	·	·	0.71	s288c autofl DR=0.73;TORC1 bypass=3
O=C(Nc1nc2ccc(Cl)cc2s1)[C@@H]1CCCN1C(=O)c1cccs1	102	98	96	95	102	·	·	·	·	·	·
Cc1ccccc1N=Nc1ccc(O)c2ncccc12	101	178*	97	103	99	216*	123	102	156*	105	0.3
O=C1C2C3C=CC(CO)(O3)C2C(=O)N1c1ccccc1-c1ccccc1 (stereo not given)	78	194*	84	111	77	·	·	·	·	·	4.9
O=[N+]([O-])c1cccc2ccc(N3CCOCC3)nc12	93	98	97	102	98	·	·	·	·	·	·
